Sampled rows, rich in hits. Any-hit rate of the full collection: about 1.2%.
Glyco luc inh = blocks N-linked glycosylation in D54 reporter cells. reporter increase, % at 12.5 µM. D54 ERlucT glycosylation luciferase reporter, 24 h; percent of 100 nM tunicamycin response. 0.23% of 360,000 active. AID 588692;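 active means mean luciferase reporter signal, scaled so untreated is 0 and the glycosylation-blocking control 100, at or above a set limit in every replicate; inconclusive means mean reaches the limit but not every replicate does; inactive means mean below the limit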;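 further: luciferase carries N-glycosylation sites so blocking glycosylation raises the light; 0% = median of neutral control wells and 100% = median of 100 nM tunicamycin wells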
CASP6 VEID inh = blocks human caspase-6 cleavage activity; inhibition, % at 12.5 µM; P55212; purified caspase-6, Z-VEID-R110 cleavage fluorescence; 0.53% of 350,000 active; AID 686996;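 active means mean inhibition across replicates at least about 35%, with every replicate also reaching that limit, limit read from the data; inconclusive means only one of the two criteria met; inactive means neither criterion met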;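 further: 0% = median of neutral control wells and 100% = no fluorescence left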
RAD54 inh = blocks human RAD54 Holliday junction branch migration; FAM/BHQ fluorescence; inhibition, % at 10.4 µM; 0.14% of 360,000 active; AID 602329;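 active means mean normalized replicate activity at least 40 and at least half of replicates scoring 40 or more; inconclusive means only one of the two criteria met; inactive means mean below 40 and under half of replicates reaching 40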;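 further: 0% = median of neutral control wells and 100% = median of positive control wells; inhibitors cause a drop in the FAM fluorescence signal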
Target sequence (Q92698 whole entry, looked up): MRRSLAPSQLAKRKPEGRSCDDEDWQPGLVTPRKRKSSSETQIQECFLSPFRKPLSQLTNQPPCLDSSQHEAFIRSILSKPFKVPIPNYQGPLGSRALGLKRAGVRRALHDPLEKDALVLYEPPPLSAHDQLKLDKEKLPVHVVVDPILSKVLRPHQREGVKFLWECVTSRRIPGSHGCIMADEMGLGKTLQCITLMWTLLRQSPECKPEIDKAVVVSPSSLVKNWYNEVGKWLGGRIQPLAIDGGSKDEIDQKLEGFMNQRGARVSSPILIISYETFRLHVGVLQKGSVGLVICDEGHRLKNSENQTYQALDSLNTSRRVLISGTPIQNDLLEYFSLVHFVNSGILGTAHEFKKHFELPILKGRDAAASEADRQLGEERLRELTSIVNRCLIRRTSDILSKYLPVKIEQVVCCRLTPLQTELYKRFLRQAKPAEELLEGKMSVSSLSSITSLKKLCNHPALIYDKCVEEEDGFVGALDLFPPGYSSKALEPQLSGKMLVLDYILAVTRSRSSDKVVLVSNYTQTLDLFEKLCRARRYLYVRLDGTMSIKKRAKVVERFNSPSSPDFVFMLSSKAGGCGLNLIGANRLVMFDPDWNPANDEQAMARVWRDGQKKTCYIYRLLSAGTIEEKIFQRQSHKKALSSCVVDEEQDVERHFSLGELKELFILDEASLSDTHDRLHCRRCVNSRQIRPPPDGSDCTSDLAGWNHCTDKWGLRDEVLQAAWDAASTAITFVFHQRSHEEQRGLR
RAD52 inh = blocks human RAD52 DNA annealing | recombinant RAD52 DNA annealing, FRET fluorescence | inhibition, % at 18.7 µM | 0.46% of 360,000 active;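 active means every replicate showing at least 50% inhibition; inconclusive means mean inhibition at least 50% but not in every replicate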
AF4-AF9 inh = inhibitors of human MLL-AF4/AF9 interaction; AID 651704; P42568; inhibition, % at 10 µM; AlphaScreen, biotin-AF4 peptide binding to FLAG-AF9; 0.47% of 350,000 active;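 active means every replicate reaching a set inhibition limit, whatever the replicate mean, cut at about 25% in these data; inconclusive means mean inhibition reaches that limit but some replicates miss it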;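 further: 0% = plate neutral control median and 100% = total signal loss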
Numbers without * were called inactive.

Cc1ccc(S(=O)(=O)N[C@H]2CC[C@H](CC(=O)N3CCC(Cc4ccccc4)CC3)O[C@@H]2CO)cc1 was read as CASP6 VEID inh -2, RAD54 inh -2, RAD52 inh 2 and AF4-AF9 inh 1.
Screening O=C(O)C1CSC(c2ccco2)N1 (centres undefined) returned Glyco luc inh 3, CASP6 VEID inh 86*, RAD54 inh -1, RAD52 inh -36 and AF4-AF9 inh -11.
Screening N#CC(C#N)=Cc1cccn1-c1ccc(C(=O)O)cc1 returned Glyco luc inh 1, CASP6 VEID inh 71*, RAD52 inh -21 and AF4-AF9 inh -2.
`CC(C)NC(=O)Nc1cccc2c1O[C@H](CN(C)C(=O)Nc1cccc3ccccc13)[C@@H](C)CN([C@@H](C)CO)C2=O` gave CASP6 VEID inh 1, RAD54 inh -11, RAD52 inh -1 and AF4-AF9 inh 3.
For CC(=O)Nc1c(O)nc(SCC(=O)Nc2nnc(CC(C)C)s2)[nH]c1=O the results were Glyco luc inh -1 and RAD54 inh -20.
Screening CCCC(=O)Nc1ccc2c(c1)OC[C@@H](C)N(Cc1cncnc1)C[C@H](C)[C@H](OC)CN(C)C2=O returned CASP6 VEID inh -3, RAD54 inh -2, RAD52 inh -10 and AF4-AF9 inh -2.
For CCC(=O)Nc1ccc2c(c1)C(=O)N(C)C[C@@H](OC)[C@@H](C)CN(C(=O)C1CC1)[C@@H](C)CO2 the results were CASP6 VEID inh 4, RAD54 inh 3, RAD52 inh -2 and AF4-AF9 inh 0.
For Cc1nnc(N/N=C/c2c(Cl)cccc2Cl)n1N the results were Glyco luc inh 2, CASP6 VEID inh 4, RAD52 inh -33 and AF4-AF9 inh -4.
`CCCCn1c(N)c(N(CC(C)C)C(=O)CC(NC(=O)c2ccccc2Cl)c2ccccc2)c(=O)[nH]c1=O` (centres undefined) gave Glyco luc inh 2, CASP6 VEID inh -1, RAD54 inh 2, RAD52 inh -8 and AF4-AF9 inh -3.
CC(C)NC(=O)N(C)C[C@@H]1OCCCC[C@@H](C)Oc2ccc(NC(=O)Nc3cccc4ccccc34)cc2C(=O)N([C@@H](C)CO)C[C@@H]1C was read as CASP6 VEID inh -3, RAD54 inh -19, RAD52 inh 0 and AF4-AF9 inh -6.
CCOc1ccc(/C=C/c2[nH]c(=O)[nH]c(=O)c2[N+](=O)[O-])cc1 was read as Glyco luc inh 3, CASP6 VEID inh 4, RAD54 inh -12, RAD52 inh -16 and AF4-AF9 inh -3.
`C[C@H]1CN([C@@H](C)CO)C(=O)c2cc(NC(=O)Cc3cn(C)c4ccccc34)ccc2O[C@@H]1CN(C)C(=O)Nc1ccc2c(c1)OCO2` gave CASP6 VEID inh -1, RAD54 inh 3, RAD52 inh -4 and AF4-AF9 inh 1.
`C=C(C)C(=O)Nc1cccc(C2=NOC3(C2)C[C@@H](C(N)=O)N(C(=O)/C=C/C=C/C)C3)c1` (some centres undefined) gave Glyco luc inh 1, CASP6 VEID inh 51*, RAD54 inh 0, RAD52 inh -12 and AF4-AF9 inh -71.
CC(C)(C)CC(C)(C)SSc1n[nH]c(=S)s1 was read as Glyco luc inh -1, CASP6 VEID inh 37*, RAD54 inh 0, RAD52 inh -14 and AF4-AF9 inh 1.
COc1ccc2c3c([nH]c2c1)[C@@H](CO)N(C(C)=O)CC31CN(Cc2ccccc2Cl)C1 was read as CASP6 VEID inh 2, RAD52 inh 12 and AF4-AF9 inh 29*.
`N#Cc1c(/N=C/c2ccc(-c3ccccc3C(=O)O)o2)sc2c1CCCC2` gave Glyco luc inh 0, CASP6 VEID inh 57*, RAD54 inh 7, RAD52 inh -26 and AF4-AF9 inh 1.
For C/C=C(\C)C(=O)OC1CC(C)(C)C[C@H]2C3=CC[C@@H]4[C@@]5(C)CCC(O[C@@H]6O[C@@H](C(=O)O)[C@@H](O)C(O[C@@H]7OC[C@H](O)[C@@H](O)[C@@H]7O[C@@H]7OC(CO)C(O)[C@@H](O)[C@@H]7O)C6O[C@@H]6OC(CO)C(O)C(O)C6O)[C@@](C)(CO)[C@@H]5CC[C@]4(C)[C@]3(C)CC(O)[C@@]12CO (some centres undefined) the results were Glyco luc inh -8, CASP6 VEID inh 58*, RAD54 inh -19, RAD52 inh -18 and AF4-AF9 inh 4.
Cc1ccc(-c2nc3ncccn3c2NC(=O)C2CC2)cc1 was read as Glyco luc inh 2 and RAD54 inh 8.
Screening CCOC(=O)/C(C#N)=C/c1cc2cc(C)c(C)cc2nc1Cl returned Glyco luc inh 3, CASP6 VEID inh 4, RAD54 inh -8, RAD52 inh -66 and AF4-AF9 inh 5.
CCOc1cc(/C=C2\C(=N)N3N=C(S(C)(=O)=O)SC3=NC2=O)ccc1OCCOc1cccc(OC)c1 was read as Glyco luc inh 1, CASP6 VEID inh 45*, RAD52 inh -55 and AF4-AF9 inh 9.
`Cc1c(C(=O)Nc2ccc3oc(-c4cccnc4)nc3c2)oc2ccccc12` gave Glyco luc inh 30* and RAD54 inh -3.
For COc1ccc(CN(C)C[C@@H]2Oc3ccc(NC(=O)Nc4ccccc4)cc3C(=O)N([C@@H](C)CO)C[C@H]2C)cc1 the results were RAD54 inh 53*, RAD52 inh 17 and AF4-AF9 inh -6.
For CCC(=O)N(C)C[C@H]1Oc2cc(C#CC3(O)CCCC3)ccc2S(=O)(=O)N([C@@H](C)CO)C[C@H]1C the results were CASP6 VEID inh -1, RAD54 inh 3, RAD52 inh -10 and AF4-AF9 inh -3.
`O=c1c2ccccc2[nH]c2ccc(O)cc12` gave Glyco luc inh 2, CASP6 VEID inh 38*, RAD54 inh 4, RAD52 inh -19 and AF4-AF9 inh -6.
`C#CC[N+](C)(C)CCCCCCCCCCCC` gave Glyco luc inh 144*, CASP6 VEID inh 3, RAD52 inh 33 and AF4-AF9 inh -6.
`CCOC(=O)c1cc(NC(=O)N(C(C)C)C(C)C)c(C)nc1C` gave Glyco luc inh 1 and RAD54 inh -2.
`C=C[C@@H](OC)[C@H](OC(=O)Nc1ccc(SC)cc1)c1ccc(OCCO)cc1` gave CASP6 VEID inh 2, RAD54 inh -3, RAD52 inh -3 and AF4-AF9 inh -1.
Screening COc1ccc(S(=O)(=O)n2cnc3ccccc32)cc1OC returned Glyco luc inh 4, CASP6 VEID inh 62*, RAD54 inh -4, RAD52 inh -11 and AF4-AF9 inh -3.
`C[C@H]1CN([C@@H](C)CO)C(=O)Cc2cc(NC(=O)CCC(F)(F)F)ccc2O[C@H]1CN(C)S(=O)(=O)c1ccc(Cl)cc1` gave Glyco luc inh 32*, CASP6 VEID inh 1, RAD54 inh -10, RAD52 inh 19 and AF4-AF9 inh 2.
C[C@@H]1CN([C@@H](C)CO)C(=O)c2cc(/C=C/c3ccccc3)cnc2O[C@@H]1CN(C)Cc1ccc2c(c1)OCO2 was read as CASP6 VEID inh 1, RAD54 inh -9, RAD52 inh 4 and AF4-AF9 inh 10.
For O=C(Nc1cc(F)ccc1F)N1CCCCN2[C@H](CO)[C@H](c3ccc(-c4cncnc4)cc3)[C@H]2C1 the results were CASP6 VEID inh 1, RAD54 inh -3, RAD52 inh -12 and AF4-AF9 inh -1.

Compound activity: PubChem, Broad Institute
